In the library only some 5.5% were active in any assay of this set; here they are far more common.
BCR signal inh = qHTS Assay to Find Inhibitors of Chronic Active B-Cell Receptor Signaling; ABC-DLBCL IkBa-CBG/CBR reporter, luminescence ratio, 4 h; Potency, µM (titrated, usually from 46.1 µM), usual class: inhibitors; 340,000 compounds, 0.05% hits; AID 493014, 2011; active = well fitted inhibition curve with a large enough effect in the signal ratio, with a control signal flat, not every such curve was filed as active; inconclusive = small, poorly fitted or top-dose-only effect, or effect the other way, or a change in a side signal; the % refers to the signal ratio
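Doxycycline induced both beetle luciferases in TMD8 lymphoma cells; IKK-driven degradation limits the IkappaBalpha-fused green signal, while red luminescence normalises for cell number and nonspecific effects. Compounds tested up to 46 uM, 4 hrs.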
Gal4-VP16 FLuc = VP16 counterscreen qHTS for inhibitors of ROR gamma transcriptional activity | Drosophila S2 Gal4-VP16 UAS-luciferase, luminescence, 20 h | 310,000 compounds, 3.5% hits | Potency, µM (doses to about 53.6 µM), usual class: inhibitors;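 note: Gal4-VP16 expression switched on by copper sulfate through the metallothionein promoter; nearly all actives have a fitted effect of over 50% in size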
Mito fusion act = qHTS Assay for Small Molecule Inhibitors of Mitochondrial Division or Activators of Mitochondrial Fusion | Potency, µM (titrated, usually from 46.1 µM), most hits filed as activators | S. cerevisiae fusion-defective mutant growth rescue, CellTiterGlo 48 h | 320,000 compounds, 0.23% hits; note: nearly all actives have a fitted effect of over 45% in size
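Luminescent cell viability in 1536-well qHTS format served as the measure of rescued growth in ts fusion-mutant S. cerevisiae cultured on non-fermentable YPEG for 48 hours at 37C.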
Integrin act MD = qHTS for Activators of Integrin-Mediated Alleviation for Muscular Dystrophy. alpha7betagal myoblasts, beta-gal FDG fluorescence, 48 h. Potency, µM (series often up to 38.3 µM), most hits filed as activators. 350,000 compounds, 0.064% hits. AID 624291, 2012; note: nearly all actives have a fitted effect of over 60% in size
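alpha7betagal+/- myoblasts (passage 13, 250/well) treated 48 h at 37C with compounds at 1:260 dilution of DMSO stock. Lysed, then beta-galactosidase activity read as FDG fluorescence (ex 480/em 540) after 30 min, with pre-read for autofluorescence.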
uPA surface inh = qHTS for Inhibitors of Cell Surface uPA Generation. cell surface uPA generation assay, qHTS. Potency, µM (series often up to 38.3 µM), hits mostly inhibitors. 330,000 compounds, 0.31% hits; active = well fitted inhibition curve with a large enough effect; inconclusive = small, poorly fitted or top-dose-only effect; inactive = no such curve, though single readings can be large or run the other way; tested in mouse RAW 264.7 cells; note: nearly all actives have a fitted effect of over 55% in size
RORgamma inh = qHTS for inhibitors of ROR gamma transcriptional activity; Drosophila S2 Gal4-RORgamma UAS-luciferase reporter, 20 h; Nuclear receptor ROR-gamma (Mus musculus), P51450; Potency, µM (highest dose often 53.6 µM), usual class: inhibitors; 310,000 compounds, 5.4% hits; note: nearly all actives have a fitted effect of over 60% in size
Target sequence (P51450 whole entry, looked up, the tested form may be a part): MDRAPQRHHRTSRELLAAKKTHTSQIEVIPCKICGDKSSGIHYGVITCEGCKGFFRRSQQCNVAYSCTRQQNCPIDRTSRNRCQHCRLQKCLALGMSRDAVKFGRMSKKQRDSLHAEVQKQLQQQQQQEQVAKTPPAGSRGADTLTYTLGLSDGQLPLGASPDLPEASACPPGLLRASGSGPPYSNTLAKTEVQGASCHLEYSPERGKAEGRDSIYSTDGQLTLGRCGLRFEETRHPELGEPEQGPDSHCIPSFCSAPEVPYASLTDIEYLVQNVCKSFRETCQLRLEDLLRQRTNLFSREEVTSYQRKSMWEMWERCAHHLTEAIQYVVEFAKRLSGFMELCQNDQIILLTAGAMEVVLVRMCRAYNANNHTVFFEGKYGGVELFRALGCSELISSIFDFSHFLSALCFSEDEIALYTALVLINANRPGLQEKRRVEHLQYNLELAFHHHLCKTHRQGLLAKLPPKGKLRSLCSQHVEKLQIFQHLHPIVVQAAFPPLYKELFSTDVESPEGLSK
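Compounds are pin-transferred onto Drosophila Schneider cells expressing a copper-inducible Gal4–ROR gamma transactivation domain fusion. After 1 hr, copper sulfate is added to 700 uM final; luciferase is read 20 hr later.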
Numbers stand for hits; n = inactive; u = inconclusive; x = no result shown; [ ] = another dose, or the depositor's remark. Unless noted, calls come from the whole dose curve; as a rule, active = well fitted curve in the direction sought with a large enough effect; inconclusive = small, poorly fitted or top-dose-only effect, or another doubt; inactive = no such curve, though single readings can be large; an effect the other way counts as inactive or inconclusive.

SMILES | BCR signal inh | Gal4-VP16 FLuc | Mito fusion act | Integrin act MD | uPA surface inh | RORgamma inh
Cc1ccc(C)c(NC(=O)c2cc3ccccn3n2)c1 | u | n | n | n | n | n
S=c1[nH]cc(-c2ccccc2)n1-c1ccccc1Cl | n | 7.1µM | n | n | n | 3.5µM
Cc1ccc(C)c(NC(=S)NCc2cccn2C)c1 | n | 11µM | n | x | x | 10µM
Cc1ccc(Cl)cc1NC(=O)CSc1nnc(C)n1-c1ccccc1 | n | 5.6µM | n | n | n | 4µM
CCCCCn1c(=S)[nH]c2cc(C(=O)N3CCCC3)ccc2c1=O | n | n | n | n | n | 3.16µM
CCc1nnc(NC(=O)c2ccc(S(=O)(=O)N(CC(C)C)CC(C)C)cc2)o1 | n | 0.35µM | n | n | n | 0.32µM
O=C(NCc1ccc(F)cc1)C1CC(=O)N(C2CCCCCCC2)C1 (stereo unspecified) | n | n | n | n | n | n
C=CCc1ccccc1OC[C@H](O)CNC(C)C | x | n | x | x | x | n
O=C1CS/C(=N/N=C\c2ccn[nH]2)N1 | n | u | n | n | n | 10µM
O=C(Nc1ccccc1)N1CC[C@@]2(CCCN(C(=O)c3cc(C(F)(F)F)cc(C(F)(F)F)c3)C2)C1 | x | n | x | x | x | n
O=C(Cc1cccs1)Nc1nnc(SCc2ccc(C(F)(F)F)cc2)s1 | u | n | n | n | n | 10µM
CCC(=O)NNc1nc2c(C)cc(C)cc2s1 | n | u | n | n | n | 12.6µM
O=S1(=O)N=C(N/N=C/C=C/c2ccccc2)c2ccccc21 | n | 0.63µM | n | n | n | 0.4µM
COc1ccc(C2CC(=O)c3c(O)cc(O[C@H]4OC(COC5OC(C)C(O)C(O)[C@@H]5O)C(O)C(O)C4O)cc3O2)cc1O (stereo partly specified) | x | n | x | x | x | n
Brc1ccc(C2=Nn3c(nnc3-c3n[nH]c4c3CCC4)SC2)cc1 | u | n | 16µM | n | n | n
C=C(C)COc1ccc(-c2[nH]ncc2Oc2ccc(OC)cc2)c(O)c1 | u | u | n | n | n | 13µM
CC(NCC(O)COCCC12CC3CC(CC(C3)C1)C2)c1ccccc1 (stereo unspecified) | u | u | n | n | u | 13µM
COc1ccc(/C=N/Nc2nc3ccccc3o2)cc1O | u | u | n | n | n | 11.2µM
COC(=O)[C@@H]1C[C@H]1[C@@H](NC(=O)c1ccc(Br)cc1)c1ccccc1 | x | n | x | x | x | n
Cc1[nH]n(C(N)=S)c(=O)c1N=Nc1cccc(Cl)c1 | u | 1.6µM | n | n | n | 0.28µM
O=c1cnc2cnc(Oc3cccc(Cl)c3)nc2n1Cc1ccc(F)cc1 | x | n | x | x | x | n
COCC(=O)N1CCC[C@@]2(CCN(C(c3ccccc3)c3ccccc3)C2)C1 | x | n | x | x | x | n
COc1ccc(OC)c(S(=O)(=O)N2CCC(c3ccncc3)CC2)c1 | n | x | x | x | x | x
O=C(/C=C/C(Cl)(Cl)Cl)Nc1ccc(Cl)cc1 | x | x | x | n | n | x
COC(=O)NC/C=C\c1nc(CCCO)co1 | x | n[10 µM] | x | x | x | n[10 µM]
SMILES | BCR signal inh | Gal4-VP16 FLuc | Mito fusion act | Integrin act MD | uPA surface inh | RORgamma inh
N#Cc1cc(-c2ccccc2)nc(N2CCNCC2)n1 | u | n | n | n | n | u
CCOc1ccc(-c2[nH]ncc2-c2ccc(OC)c(OC)c2)c(O)c1 | n | u | n | n | x | u
CCc1cccc(NC(=S)Nc2cccc3ccccc23)c1 | n | 7.9µM | n | n | n | 4µM
COc1ccc(-c2cc(N)n(S(=O)(=O)c3c(F)c(F)c(F)c(F)c3F)n2)cc1OC | u | 7.1µM | n | n[7.66 µM] | x | u
CC1CCC/C(=N/NC(=O)c2ccccc2-n2cccc2)C1 (stereo unspecified) | n | n | n | n | n | n
O=c1[nH]c(C2CCN(S(=O)(=O)c3ccc4c(c3)OCCO4)CC2)nc2c1nnn2Cc1ccc(F)cc1 | u | n | n | n | n | n
CCc1ccc2c(CN(CC)Cc3nc4ccccc4c(=O)[nH]3)cc(=O)oc2c1 | u | u | n | n | n | 8.91µM
C/C(=C(/CCOC(=O)C(C)C)SS/C(CCOC(=O)C(C)C)=C(\C)N(C=O)Cc1cnc(C)nc1N)N(C=O)Cc1cnc(C)nc1N | x | n | x | x | x | n
COc1ccc(NC(=S)NN2C(C)CCCC2C)cc1 (stereo unspecified) | u | 7.08µM | n | n | n | 7.94µM
OCc1cccc(Cl)c1Cl | x | n | x | x | x | n
O=C(NCCc1c[nH]c2ccccc12)C1CCC(Cn2c(=S)[nH]c3ccccc3c2=O)CC1 (stereo unspecified) | n | 12.6µM | n | n | x | 7.08µM
O=C(/C=C/c1ccccc1)Nc1ccc(Br)cn1 | u | n | n | n | 1.58µM | n
COc1ccc(OC)c(NC(=O)CN(Cc2ccc(F)cc2)C2CCCCC2)c1 | n | 17.8µM | n | n | n | u
O=C(NNC(=O)c1ccc(Cl)c(Cl)c1)c1ccncc1 | x | x | x | n | n | x
COc1cc(C(C[N+](=O)[O-])c2c(N)n(C)c(=O)n(C)c2=O)ccc1O (stereo unspecified) | u | n | n | n | n | 14µM
Cc1cccc(OCc2nc(C#N)c(N3CC(C)CC(C)C3)o2)c1 (stereo unspecified) | u | n | n | n | n | n
CCOc1ccc(C(CCc2ccccc2)NC(=O)c2ccccc2OC)cc1OCC (stereo unspecified) | n | u | n | n | x | 7.9µM
CCOc1c(Br)cc(/C=N\NC(=O)c2ccccc2)cc1OC | u | u | n | u | n | n
CCn1c(SCC(=O)NNC(=O)c2ccc(OC)cc2)nnc1-c1ccco1 | n | n | n | n | n | n
O=C(Nc1c(F)cccc1F)c1ccc(-n2cncn2)nc1 | u | n | n | n | n | n
CC(C)C[C@H](NC(=O)[C@H](C)NC(=O)CNC(=O)[C@H](CCCCN)NC(=O)[C@H](CCCN=C(N)N)NC(=O)[C@H](C)NC(=O)[C@H](Cc1ccccc1)NC(=O)[C@@H](N)CCCN=C(N)N)C(=O)N[C@@H](CCCN=C(N)N)C(=O)N[C@@H](CCC(N)=O)C(=O)N[C@@H](CCCCN)C(=O)N[C@@H](CC(N)=O)C(=O)N[C@H](C(N)=O)C(C)C | x | n | x | x | x | n

Assay outcomes: PubChem BioAssay, National Center for Advancing Translational Sciences (NCATS)
